From PubChem BioAssay (NCI)
Where “and” joins values, the source holds several entries; their conditions need not be identical. Equal values may be shown once. About 79,000 compounds went through this panel and 15% of them were active in at least one assay; those are over-represented in the sample as a whole. Some compounds were tested as several samples or in several runs, with calls that do not always agree. Calls of active or inactive are those of the source. Cut-off read from the data, not from the text of the source: active = growth inhibition above about 70%; inactive = the rest.

How the values were obtained:
[1] = NCI Yeast Anticancer Drug Screen. Data for the rad50 strain (AID 155);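 note: 0% = growth of vehicle-only cultures of the same strain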; conditions: S. cerevisiae rad50 strain growth inhibition; at 50.0 µM; stronger effect = higher value
How it was run: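 Readout: growth inhibition relative to vehicle-treated cultures. Compound exposure was carried out in a genetically defined yeast strain deficient in DNA damage repair.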

[2] = NCI Yeast Anticancer Drug Screen. Data for the mec2-1 strain (AID 157); conditions: S. cerevisiae mec2-1 strain, at 50.0 µM, stronger effect = higher value
How it was run: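 Mutant yeast (mec2-1) grown with compound; growth inhibition relative to vehicle control reported.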

[3] = NCI Yeast Anticancer Drug Screen. Data for the sgs1 mgt1 strain (AID 161);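 note: 0% = growth of cultures given vehicle only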; conditions: S. cerevisiae sgs1 mgt1 strain, at 50.0 µM, stronger effect = higher value
How it was run: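 Compounds are added to genetically altered yeast, and growth is compared with cultures given vehicle alone to give percent inhibition.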

[4] = NCI Yeast Anticancer Drug Screen. Data for the cln2 rad14 strain (AID 165);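 note: 0% = growth equal to vehicle treated cultures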; conditions: S. cerevisiae cln2 rad14 strain, at 50.0 µM, stronger effect = higher value
How it was run: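 Readout is yeast growth inhibition versus vehicle-treated controls, using a strain with cln2 and rad14 alterations exposed to compound.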

[5] = NCI Yeast Anticancer Drug Screen. Data for the bub3 strain (AID 167); conditions: S. cerevisiae bub3 mutant strain, at 50.0 µM, stronger effect = higher value
How it was run: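 Readout: yeast growth inhibition, expressed relative to vehicle-only wells. The test organism is a mutant strain from a panel with lesions in DNA repair or checkpoint genes.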

[6] = NCI Yeast Anticancer Drug Screen. Data for the mlh1 rad18 strain (AID 175); conditions: S. cerevisiae mlh1 rad18 strain growth inhibition; at 50.0 µM; stronger effect = higher value
How it was run: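 Genetically defined yeast (DNA repair-deficient) exposed to compounds; growth inhibition determined relative to vehicle.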

| SMILES | growth inhibition [1] | growth inhibition [2] | growth inhibition [3] | growth inhibition [4] | growth inhibition [5] | growth inhibition [6] |
| --- | --- | --- | --- | --- | --- | --- |
| COC1=CC2C3Cc4c(-c5cc(OC)c(O)c6c5CC5C7C=C(OC)C(=O)CC67CCN5C)cc(OC)c(O)c4C2(CCN3C)CC1=O (stereo not drawn) | -2.7% (inactive) and -3.05% (inactive) | 1.25% (inactive) and 2.55% (inactive) | -2.75% (inactive) and -13.1% (inactive) | 0.25% (inactive) and -10.2% (inactive) | -2.45% (inactive) and -0.65% (inactive) | 3.7% (inactive) and 12.1% (inactive) |
| CCCP(=S)(CCC)P(=S)(CCC)CCC | 5.4% (inactive) | 19.4% (inactive) | 20.9% (inactive) | -2.75% (inactive) | 18% (inactive) | 20.9% (inactive) |
| NC(=O)Cc1ccc([As]=O)cc1 (stereo not drawn) | 19.6% (inactive) | 10.1% (inactive) | 9.05% (inactive) | 21% (inactive) | 6.85% (inactive) | 14.9% (inactive) |
| [NH-]C(CCC(N)=O)C(=O)O.[NH-]C(CCC(N)=O)C(=O)O.[Zn+2] (stereo not drawn) | -23.1% (inactive) | -22.9% (inactive) | -27.1% (inactive) | 13.3% (inactive) | -26.6% (inactive) | -38.2% (inactive) |
| CC(=O)OC1CCC2C3CCC4CC5(CCC4(C)C3CCC12C)CO5 (stereo not drawn) | -2.45% (inactive) | -10.7% (inactive) | -26.2% (inactive) | 1.2% (inactive) | 1.75% (inactive) | 1.2% (inactive) |
| O=C1C2CCC(C2)[CH]1[Hg][Cl] (stereo not drawn) | 99.4% (active) | 99.7% (active) | 99.5% (active) | 99% (active) | 99.3% (active) | 99.5% (active) |
| CC(C)(Cl)[N+](=O)[O-] | -3.35% (inactive) | -13.3% (inactive) | 6.65% (inactive) | -1.7% (inactive) | -5.45% (inactive) | 16.6% (inactive) |
| CCN1C[C@]2(C)CC[C@H](O)C34C1C(C[C@@H]32)[C@@]1(O)CC[C@H]2C[C@@H]4[C@@H]1[C@H]2O | 19.4% (inactive) | 1.15% (inactive) | -1.45% (inactive) | 23.8% (inactive) | 6.7% (inactive) | 31.2% (inactive) |
| CCOC(=O)C1C(=O)C(CN(CCCl)CCCl)C(=O)C(C(=O)OCC)C1c1cc(OC)c(OC)c(OC)c1 (stereo not drawn) | 17.9% (inactive) | -8.05% (inactive) | 16.6% (inactive) | -27.9% (inactive) | 0% (inactive) | 30.9% (inactive) |
| CCC[C@H]1CCCCN1 | 27.1% (inactive) | 12.7% (inactive) | 23.4% (inactive) | 18.9% (inactive) | -13% (inactive) | 3.6% (inactive) |
| CCOP(=S)(OCC)Oc1ccccc1 | -3.8% (inactive) | -14.5% (inactive) | -15.2% (inactive) | -7.6% (inactive) | -20.9% (inactive) | 3.5% (inactive) |
| CC12OCCN1CCO2 | 10.9% (inactive) | -3.25% (inactive) | 11.8% (inactive) | 5.45% (inactive) | 12.8% (inactive) | 4% (inactive) |
| NC1=NC(=O)C(c2ccccc2)(c2ccccc2)O1 | -1% (inactive) | -8.6% (inactive) | 5.95% (inactive) | -0.65% (inactive) | -19.3% (inactive) | -4.15% (inactive) |
| CC1(C)CC(=O)CC(C)(C)C1 | -25.6% (inactive) | -12.2% (inactive) | -1.65% (inactive) | 4.35% (inactive) | -13.2% (inactive) | -11.2% (inactive) |
| CC(Br)([N+](=O)[O-])[N+](=O)[O-] | 14.6% (inactive) | 25.8% (inactive) | 13.9% (inactive) | 39.6% (inactive) | 5.4% (inactive) | 2.8% (inactive) |
| CCN1CN(c2ccccc2)C2(CCN(CC(CC3OCCO3)c3ccc(F)cc3)CC2)C1=O (stereo not drawn) | 28.5% (inactive) | 32.2% (inactive) | 51.9% (inactive) | 13.6% (inactive) | 47% (inactive) | 44.6% (inactive) |
| Cc1csc2n/c(=N/[N+](=O)[O-])sn12 | 51.5% (inactive) | 26.9% (inactive) | 46.8% (inactive) | -12.5% (inactive) | 50.4% (inactive) | 44.1% (inactive) |
| CC1(C)C=C(NC(=O)N2CC2)C(C)(C)N1O | 12.7% (inactive) | 11.3% (inactive) | -2% (inactive) | 9.75% (inactive) | 34.8% (inactive) | 1.45% (inactive) |
| C=CC(=O)OCCN(C)C | 1.5% (inactive) | -4.65% (inactive) | -4.4% (inactive) | -0.25% (inactive) | 2.1% (inactive) | 1.65% (inactive) |

| SMILES | growth inhibition [1] | growth inhibition [2] | growth inhibition [3] | growth inhibition [4] | growth inhibition [5] | growth inhibition [6] |
| --- | --- | --- | --- | --- | --- | --- |
| O=C(O)CNC(=O)c1ccc([As](=O)(O)O)cc1 | 21.1% (inactive) | 19.1% (inactive) | -26.4% (inactive) | 10.2% (inactive) | 22.1% (inactive) | 15.3% (inactive) |
| Cc1ccc(NC(=O)C(=O)C2C(=O)NC(=O)NC2=O)cc1C | -4.9% (inactive) | -14.3% (inactive) | -34.6% (inactive) | 3.85% (inactive) | -19.9% (inactive) | -23.2% (inactive) |
| COc1ccc(CCN(C)C(C)C2C3CC4CC(C3)CC2C4)cc1OC (stereo not drawn) | 35.5% (inactive) | 11.3% (inactive) | 19.2% (inactive) | -16.4% (inactive) | -1.1% (inactive) | 17.9% (inactive) |
| S=c1sc(-c2ccc(Cl)cc2)c[se]1 | 4.45% (inactive) | 3.85% (inactive) | -13.3% (inactive) | -33.2% (inactive) | 1.7% (inactive) | -5.05% (inactive) |
| Cc1cccc(OCC2=NCCN2)c1C | 2.95% (inactive) | -4.4% (inactive) | -8.45% (inactive) | -57.1% (inactive) | -4.55% (inactive) | -25.6% (inactive) |
| NS(=O)(=O)c1ccc([As](=O)(O)O)cc1 | -1.1% (inactive) | -3.85% (inactive) | 5% (inactive) | -45.5% (inactive) | 12.2% (inactive) | -15.7% (inactive) |
| COc1cc(=O)oc(/C=C/C=C/C=C/C(C)=C\C2(C)OC(C)C(C)(O)C2O)c1C (stereo not drawn) | 6.3% (inactive) | -8.35% (inactive) | 3.35% (inactive) | -9.4% (inactive) | -20.4% (inactive) | -0.95% (inactive) |
| O=[N+]([O-])c1cc(C2CCCCC2)c(O)c([N+](=O)[O-])c1 | 47.3% (inactive) and 47.2% (inactive) | 26% (inactive) and 79.5% (active) | 18% (inactive) and 80.8% (active) | -8.75% (inactive) and 59.2% (inactive) | 21.2% (inactive) and 81.8% (active) | 26.4% (inactive) and 86.3% (active) |
| CC1c2[nH]c3ccccc3c2CCN1C (stereo not drawn) | 4.2% (inactive) | -21.7% (inactive) | 7.8% (inactive) | 13.5% (inactive) | -6.95% (inactive) | 12.3% (inactive) |
| c1ccc(-c2cccc(-c3ccccc3)c2)cc1 | 30.1% (inactive) | 15.3% (inactive) | 31.3% (inactive) | -0.6% (inactive) | 24.6% (inactive) | 44% (inactive) |
| O=C1C2CCN(CC2)C1(CO)CO | -4.4% (inactive) | -4.25% (inactive) | -26.6% (inactive) | -58.1% (inactive) | -30.4% (inactive) | -20.2% (inactive) |
| CC1(C)C2CC[C@@]1(C)C(=O)C2Br (stereo partly drawn) | 24.9% (inactive) | 25.6% (inactive) | -1.6% (inactive) | 7.55% (inactive) | 23.9% (inactive) | -8.7% (inactive) |
| CO[C@H]1C[C@H](O[C@H]2CC[C@]3(C=O)[C@H]4CC[C@]5(C)[C@@H](C6=CC(=O)OC6)CC[C@]5(O)[C@@H]4CC[C@]3(O)C2)O[C@H](C)[C@H]1O[C@@H]1O[C@H](CO)[C@@H](O)[C@H](O)[C@H]1O | 18.4% (inactive) | -11.1% (inactive) | 6.2% (inactive) | 12.2% (inactive) | 6.9% (inactive) | 32.3% (inactive) |
| CN(C(=[Se])[Se]C(=[Se])N(C)C1CCCCC1)C1CCCCC1 | 19.4% (inactive) | 5% (inactive) | 8.35% (inactive) | 18.4% (inactive) | 0.4% (inactive) | 12.6% (inactive) |
| CC(C)CCC(=O)O[C@H]1CC[C@@]2(C)C(=CC[C@@H]3[C@@H]2CC[C@]2(C)C(=O)CC[C@@H]32)C1 | 26.2% (inactive) | 8.4% (inactive) | 11.4% (inactive) | 17.1% (inactive) | 1.95% (inactive) | 23.3% (inactive) |
| CCOC(=O)C1=C(C)N2CCCOC2(C)C(C(=O)OC)C1c1cccc([N+](=O)[O-])c1 (stereo not drawn) | 38% (inactive) | 10.8% (inactive) | -6.5% (inactive) | 18.5% (inactive) | -34.6% (inactive) | 27.8% (inactive) |
| CN1CCOC(c2ccccc2)c2ccsc2CC1 (stereo not drawn) | 17.2% (inactive) | -5% (inactive) | 35.2% (inactive) | 0% (inactive) | 9.4% (inactive) | 16.8% (inactive) |
| CC1=CC23C(COC(=O)C24CO4)C(C(=O)O)=CC3C1C (stereo not drawn) (tested in a mixture with another compound) | 38% (inactive) | 29% (inactive) | 34.5% (inactive) | 33.4% (inactive) | 17.9% (inactive) | 30.4% (inactive) |
| COc1cccc(C=O)c1OC | 15.8% (inactive) and 43.1% (inactive) | 2.2% (inactive) and 24.1% (inactive) | 4.2% (inactive) and 20.9% (inactive) | 27.1% (inactive) and -7.95% (inactive) | 3.5% (inactive) and 12.7% (inactive) | 47% (inactive) and 37.1% (inactive) |
